# From the supplement of paper PMC11417369
# The full ranking holds about 25,000 sequences; the median of “ln(normalized median fluorescence intensity)” is about 9.7, and the highest 2% start at about 11. This excerpt belongs to a sample that is enriched for the highest values.
# Tested on: PfAP2-HC AP2 domain (GST-tagged)
# Experiment: gcPBM binding intensity (ln(normalized median fluorescence intensity)); higher = stronger DNA binding
# Procedure, shortened: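 Probes on an Agilent 4 × 180k array were primer-extended, double-stranded and 36 bp long, taken from intergenic genomic regions, with negative controls added. GST-tagged P. falciparum DNA-binding domains from E. coli, about 25 μg on average, were applied to the array for 1 h in 1× PBS containing 1% milk, 0.2 mg/ml BSA, 0.5% salmon testes DNA and 0.03% Triton X-100. Binding intensity, obtained after Alexa488 anti-GST antibody detection and a 488 nm scan, is the highest Masliner-normalised natural-log median intensity across replicate spots of either probe orientation.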
row,Sequence,gcPBM binding intensity (ln)
1,AATAAAATAAAATACACACATACATACATACAAATG [CACACA_site2438],11.2
2,ACTGTACTATAAAATACACACATATAAATATAAATA [CACACA_site3009],9.99
3,ATGTTTTATAAAAGGCGTACACATATGCTTAAGTAA [XGTACX_site6232],9.71
4,CAACATTTGAGACACACACACATACAAACAAACAAA [CACACA_site7538],11.2
5,AAAAAAAAAAAAAACATACACACAAATATATACATA [CACACA_site4010],10
6,ACTTGACACGGACACACACACATATATAAAAAAAAA [CACACA_site4576],10.5
7,CAAAAGAAGGTAAACACACACACACCCATACAAAAA [CACACA_site3765],10.7
8,TAAGAAATAAATAGTACACACATAGACACAGACACA [CACACA_site4934],10.6
9,AATATATATTAAATATGTACTTATTTTTTGGTTGCT [XGTACX_site3613],9.63
10,TAGAAAAAATAAAATAGTACACATCCAAAAAAAAAA [XGTACX_site7829],9.71
11,CTATTTCAGAAACACACACACACAAACAAACATATA [CACACA_site978],10.4
12,AAAAAAAAAAAAAAAACACACATACACCCCCACCCA [CACACA_site9117],10.2
13,AATATATACATATATACACACACATATATATATATA [CACACA_site8907],10.2
14,AAAAAAAACGAACACACACACATACAAAATCTATAT [CACACA_site6795],11.1
15,CATACATACAGACACACACACATATAAATACATACA [CACACA_site6533],10.3
16,AAAAAACACGCACATACACACAAAAATGTTATAAAT [CACACA_site6188],10.2
17,AACTTGTATATATACACACACACACTATCTTTTTTT [CACACA_site8601],10.9
18,TATAAAATACTGTATCGATGGGGGAGGGCGCAGGGG [TGCATGCA_negctrl_site250],10.9
19,AAACTTGACGGACACACACACACATATATAAAAAAA [CACACA_site4577],11.6
20,AACATTATAAGACACACACACACATATATATATATA [CACACA_site8259],10.8
21,AATGGCAAAATAGGCACACACACATATACATATATA [CACACA_site1058],10.9
22,ATATACAAAGGATTAACACACATATTATTATAGATA [CACACA_site6966],9.87
23,AAAAAAAAAAAACATACACACAAATAAATACATACA [CACACA_site6073],10.1

row,Sequence,gcPBM binding intensity (ln)
1,TATCCATATTTGTTCACACACACACCCATTTATATA [CACACA_site3571],11
2,TTTGGCTAGTTAGGCCGTACATGTAAATAATATATA [XGTACX_site1138],9.47
3,AAAAAAAAAAAAAACACACACACAATAGTATATAAA [CACACA_site957],10.3
4,ATAAATAAAAACACAAAACAAAACAAAACAAAACAA [CACACA_negctrl_site1257],9.61
5,TATATATAATACAGTATGCACTATTTTTATTAAAAA,9.41
6,AAAAAAAACAGACACACACACATACAAAATATATAT [CACACA_site1449],10.7
7,AAAAAAAAAAAACACACACACACAAATATATAAAAA [CACACA_site1171],10.6
8,ATAAAATTTATATAAGCACACAAATATATATTTATA [CACACA_site9083],9.7
9,CACCCACCCAGACACACACACACAAAAAAAAAAAGA [CACACA_site499],11.2
10,AATTTCAAATTGTATGTGCACATGTAGAAGTACTTT,9.85
11,ATGATGTGCTTTAAAAGTACTTAAGTTATATTCTTT [XGTACX_site7127],9.7
12,AGTAAAAGAAAGCACACACACATGTATATATGTATG [CACACA_site3858],11
13,TAAATACAGAAACACACACACAAATATATACATACA [CACACA_site2880],10.5
14,TAAAACAAAATAACATGTACAAAAAAAAAAAAAAAA [XGTACX_site2915],9.24
15,CAAATACACCAACACACACACACAAAAAAAAAAAAA [CACACA_site514],11.3
16,AAAAAAATTTCACATTGTACTTTAATAATATACTAC [XGTACX_site7264],9.64
17,GAATATGTTAACATTTGTACATAAAATTTTTTACAA [XGTACX_site2444],9.49
18,AACCACAGACATATAACACACATATACAATATATAT [CACACA_site5142],10.4
19,TTAAAATTTTTCAAAAGTACATAAATAATATATATT [XGTACX_site4694],9.32
20,TTTATTTATTTATTCTTATTTTTTTTTTTTTTTACT [CACACA_negctrl_site257],9.49
21,ATATATCTACAAATATGTACACACACACATATATAT [XGTACX_site1075],11.1
22,AAAAAAAACGGACACACACACATACAAAATATATAT [CACACA_site4910],10.8
23,TATGGTATATACAACACACACACATATGTATAAATA [CACACA_site6562],10.5

row,Sequence,gcPBM binding intensity (ln)
1,GATTTATACAAATATGTACACACTAAATATATATTA [CACACA_site455],9.83
2,AAAAGAGAAATGGGCACACACACACCCATTATATAT [CACACA_site1530],10.2
3,TATTTCATCTTTTAAGAAGGTACCCATATGTCATAT [GTGCAC_negctrl_site403],9.57
4,TAATTTTTTTTTTTTTTTTTTGTACTTCATTTTTAT [CACACA_negctrl_site1395],9.58
5,ATACATATGTATATTTGTACATATTAGACAATCTTA [XGTACX_site6706],9.37
6,TAAATTATAAATTGCACACATATTTTTATATTTATA [CACACA_site2976],9.77
7,TAAAAAGGAAAACACACACACACATATATATATATA [CACACA_site3588],11.4
8,CATACATATAAACACACACACACACCCACCCACAAA [CACACA_site8059],10.6
9,TTATAAAATGGGCAAACACACACAAAAAAAAGATAT [CACACA_site8476],10.9
10,ATTATTATACACAAATGTACATGTGAATTTTTTTTC [XGTACX_site6982],9.63
11,GTGTACAGACACAAAATATATACATATATATATATA [CACACA_negctrl_site1796],9.51
12,AAGTAAAAAAATAGCACACACACAAAAACACCCACA [CACACA_site1291],10.8
13,TAAGACTATTAAAAAATTGAGTACATGAACTGTTCA [GTGCAC_negctrl_site670],9.41
14,AAAAAAAAAAAAAACACACACACACCCATACAAAAT [CACACA_site1446],11.6
15,AAAAAATATGCATATACACACATATGTATAAATAAC [CACACA_site7090],10.1
16,ACCTATTTCAAACACACACACACACTAACAAACATA [CACACA_site8233],10.8
17,ATTATGCACGGACACACACACACACCCCTAAAAAAT [CACACA_site5426],11.4
18,TACATATATAAAAAAACACACACATATATATATATA [CACACA_site8315],9.93
19,TAACATATCTTTAATACACACTTAAAAAAGTACTTA [CACACA_site4532],9.41
20,GTATCAAAAGAATACACACACACATACCTATAAATA [CACACA_site7737],10.8
21,ATAATATTATGAACCTGTACATAATTTTTCTTTTCT [XGTACX_site3377],9.62
22,ATTCTATATGTTACATAAACCTATATTTTTTTTTTT [CACACA_negctrl_site860],9.58
23,AACATACAGAAACACACACACACACCCACACCCACA [CACACA_site493],11.5

row,Sequence,gcPBM binding intensity (ln)
1,AATACAATTTTTAACACACACACAATAATACAGATA [CACACA_site4823],11.2
2,CCCCTCGAAATAATTTGTACGAATATATTGTCTGTA [XGTACX_site8308],9.68
3,ATATATAAATTTTAGTGTACATTAATTTTTTTTTTT [XGTACX_site7782],9.64
4,AACTCACGAGGACACACACACATATATATATATATA [CACACA_site4711],10.2
5,ATAAGAAAAGGACACACACACAAAAAAAAAAAAAAA [CACACA_site7351],11.1
6,AATACTTACCAAAATACACACACACCCAAAATATAT [CACACA_site8559],10.3
7,TATAAAGACACGTACACACACTAAGTATATCCAATA [CACACA_site6855],10.5
8,TGTCATGATACATACACACACATACCCATACCCATA [CACACA_site5211],10.6
9,AAAACAGACAAACACACACACACATATATATATATA [CACACA_site3393],10.6
10,TTTTTGTAATGACACACACACAAACAGAAAAAATAA [CACACA_site7062],10.2
11,CACAAAGACACAAACACACACACACCCACATACATA [CACACA_site452],10.5
12,ATAAAGAAAAATAGAAGTACATATATGCATGTTAAT [XGTACX_site4480],9.86
13,AAAAAACACCCATACACACACACACCGATATATATA [CACACA_site5808],11
14,ATAATATATATATAAACACACAAAAAAAATTATATA [CACACA_site1534],9.86
15,AACACCCAAAAACACACACACATACATACATACATA [CACACA_site4411],10.3
16,GTATGAAATTATAATAGTACATATAAATAAAAAAAA [XGTACX_site8955],9.85
17,AGTATACGCAAACACACACACACAAAAAAAAAAAAA [CACACA_site426],11.2
18,CACACGCACGAACACACACACATATAAATATAAATA [CACACA_site6299],10.2
19,TACTTTTTTCCTATTATGTTTCTTATTTTTATAAAT [XGTACX_negctrl_site561],9.78
20,TCATTTTACAGATGTGCATGTGAATCAATCTATTTA [TGCATGCA_site787],9.56
21,AATATAATATAATGCACACATAAAAAAAAAATCAAA [CACACA_site122],9.89
22,AAGATAATTACGCACACACACACACGCCCACAACTA [CACACA_site7255],11.4
